Records with an inconclusive call do not appear. The source made the active and inactive calls. The call rests on the fitted dose curve; in most records, active means well fitted inhibition curve with a large enough effect; inconclusive means small, poorly fitted or top-dose-only effect, or effect the other way; inactive means flat fitted curve, though single readings scatter.
What follows are molecules tested against ATP-dependent 6-phosphofructokinase (Trypanosoma brucei brucei) (UniProt O15648) (assay: qHTS Assay to Find Inhibitors of T. brucei phosphofructokinase: hit validation (AID 492961;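 on activity change, negative = inhibition: luminescence reports ADP formed as PFK phosphorylates fructose-6-phosphate with ATP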)). Conditions: T. brucei PFK, ADP-Glo luminescence; series mostly up to 51.4 µM; activity change, negative = inhibition: at the top concentration.
Sequence of ATP-dependent 6-phosphofructokinase (Trypanosoma brucei brucei) (O15648 whole entry, looked up): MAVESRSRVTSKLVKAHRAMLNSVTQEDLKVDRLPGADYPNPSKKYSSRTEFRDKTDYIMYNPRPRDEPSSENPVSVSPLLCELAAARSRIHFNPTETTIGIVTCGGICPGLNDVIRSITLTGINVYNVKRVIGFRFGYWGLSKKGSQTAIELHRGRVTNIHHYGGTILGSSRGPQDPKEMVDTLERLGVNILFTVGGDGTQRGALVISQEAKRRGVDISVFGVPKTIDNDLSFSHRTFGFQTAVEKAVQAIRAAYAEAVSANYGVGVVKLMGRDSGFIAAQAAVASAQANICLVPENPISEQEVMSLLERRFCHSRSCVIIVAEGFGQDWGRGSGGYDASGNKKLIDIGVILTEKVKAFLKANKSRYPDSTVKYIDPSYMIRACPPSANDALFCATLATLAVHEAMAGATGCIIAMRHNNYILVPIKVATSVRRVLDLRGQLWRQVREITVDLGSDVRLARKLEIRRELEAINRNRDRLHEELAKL
In short: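 PFK 1.25 nM, F6P 0.5 mM, ATP 0.1 mM, MgCl2 5 mM, 0.1 M TEA pH 8.0, Tween20 0.01%, BSA 0.1%; 45 min RT. ADP-Glo two-step detection, luminescence. qHTS titration; curve fitting with curve-class categorization.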
With `O=C1CCCCC1CN1CCCCC1` (centres undefined) the “activity change, negative = inhibition” value was -6.82% (inactive).
`O=C(OCCN1CCCCC1)C(O)(c1ccccc1)c1ccccc1` was tested, and the “activity change, negative = inhibition” value was -0.184% (inactive).
In the case of `CCC1(c2ccccc2)C(=O)NC(=O)N(C(=O)c2ccccc2)C1=O` (centres undefined), the “activity change, negative = inhibition” value is reported as 0% (inactive).
With `c1cc2c(c(NC3=NCCN3)c1)CCCC2` the “activity change, negative = inhibition” value was -5.49% (inactive).
`CCN(CC)C(=O)/C(Cl)=C(\C)OP(=O)(OC)OC` was tested, and the “activity change, negative = inhibition” value was -6.21% (inactive).
For `CC1CCC(C(C)C)C(OC(=O)c2ccccc2N)C1` (centres undefined), the “activity change, negative = inhibition” value was -0.4% (inactive).
With `C/C(=C\c1csc(C)n1)[C@@H]1C[C@@H]2O[C@]2(C)CCC[C@H](C)[C@H](O)[C@@H](C)C(=O)C(C)(C)[C@@H](O)CC(=O)O1` the “activity change, negative = inhibition” value was -12.4% (inactive).
In the case of `OC(c1ccccc1)(c1ccccc1)C1CN2CCC1CC2` (centres undefined), the “activity change, negative = inhibition” value is reported as 0% (inactive).
With `O=Cc1ccco1` the “activity change, negative = inhibition” value was -18.1% (inactive).
For `O=C(O)C(Cl)(Cl)Cl`, the “activity change, negative = inhibition” value was -3.81% (inactive).
In the case of `Cn1sc(Cl)cc1=O`, the “activity change, negative = inhibition” value is reported as 11.5% (inactive).
For `CCCC(C)(COC(N)=O)COC(=O)NC1CC1` (centres undefined), the “activity change, negative = inhibition” value was 2.72% (inactive).
`CCCCCCCCCC(=O)O[C@H]1CC[C@H]2[C@@H]3CCC4=CC(=O)CC[C@]4(C)[C@H]3CC[C@]12C` was tested, and the “activity change, negative = inhibition” value was 9.44% (inactive).
With `CC(C)(C)c1cc(O)ccc1O` the “activity change, negative = inhibition” value was -17.4% (inactive).
In the case of `CCC1(c2ccccc2)C(=O)NC(=O)N(C)C1=O` (centres undefined), the “activity change, negative = inhibition” value is reported as -2.32% (inactive).
For `CN1[C@@H]2CC[C@H]1CC(OC1c3ccccc3CCc3ccccc31)C2` (some centres undefined), the “activity change, negative = inhibition” value was -11% [at 24.3 µM] (inactive).
In the case of `CC[N+](C)(CC)CCOC(=O)C(O)(c1ccccc1)c1ccccc1`, the “activity change, negative = inhibition” value is reported as -0.444% (inactive).
In the case of `C=CCN1CC[C@]23c4c5ccc(O)c4O[C@H]2[C@@H](O)C=C[C@H]3[C@H]1C5`, the “activity change, negative = inhibition” value is reported as -0.88% (inactive).
In the case of `CCOP(=O)(OCC)O/C(=C/Cl)c1ccc(Cl)cc1Cl`, the “activity change, negative = inhibition” value is reported as -8.65% (inactive).
For `CCCC(=O)OC(C(Cl)(Cl)Cl)P(=O)(OC)OC` (centres undefined), the “activity change, negative = inhibition” value was 1.58% (inactive).
For `c1ccc2sc(SNC3CCCCC3)nc2c1`, the “activity change, negative = inhibition” value was 8.74% (inactive).
In the case of `CCCCNCC(O)c1ccc(O)cc1` (centres undefined), the “activity change, negative = inhibition” value is reported as -12% (inactive).
For `N#CN`, the “activity change, negative = inhibition” value was -2.94% (inactive).
`CCCC(C)C1(CC)C(=O)NC(=O)NC1=O` (centres undefined) was tested, and the “activity change, negative = inhibition” value was 9.7% (inactive).
In the case of `O=[N+]([O-])c1ccccc1`, the “activity change, negative = inhibition” value is reported as -5.77% (inactive).
In the case of `O=C(CCl)c1ccc(Oc2ccc(C(=O)CCl)cc2)cc1`, the “activity change, negative = inhibition” value is reported as -6.06% (inactive).
`COC1=CC=C2[C@H]3Cc4ccc(OC)c5c4[C@@]2(CCN3C)[C@H]1O5` was tested, and the “activity change, negative = inhibition” value was 2.22% [at 24.3 µM] (inactive).
In the case of `C=CCN=C=S`, the “activity change, negative = inhibition” value is reported as 1.02% (inactive).
With `C#CC(C)(O)CC` (centres undefined) the “activity change, negative = inhibition” value was -4.22% (inactive).
In the case of `S=C=S`, the “activity change, negative = inhibition” value is reported as 7.14% (inactive).
`CC(C)CCON=O` was tested, and the “activity change, negative = inhibition” value was 9.79% (inactive).
For `ClC=C(Cl)Cl`, the “activity change, negative = inhibition” value was 24.9% (inactive).
`CCCCCCCCOC(=O)c1ccccc1C(=O)OCCCCCCCC` was tested, and the “activity change, negative = inhibition” value was -0.994% (inactive).
In the case of `CC(=O)OO`, the “activity change, negative = inhibition” value is reported as -2.08% (inactive).
In the case of `N#CC1(N2CCCCC2)CCCCC1`, the “activity change, negative = inhibition” value is reported as 9.89% (inactive).
In the case of `[O]=[Cd]`, the “activity change, negative = inhibition” value is reported as 0.328% (inactive).
`CC(=O)OC1CN2CCC1CC2` (centres undefined) was tested, and the “activity change, negative = inhibition” value was 0% (inactive).
`Clc1ccc(Cl)cc1` was tested, and the “activity change, negative = inhibition” value was 0.994% (inactive).
With `Oc1cccc[c]1[Hg][Cl]` the Potency was 5.62 µM (active).

Source: PubChem BioAssay (NCATS)
On the % scale 0 is the no-effect control and ±100 the full control effect; potency means the concentration at half of the fitted maximal effect.
